From PubChem BioAssay (NCATS)
Records with an inconclusive call do not appear. A number with no mark means an inactive call. Calls follow the shape of the dose curve; as a rule, active = well fitted curve in the direction sought with a large enough effect; inconclusive = small, poorly fitted or top-dose-only effect, or another doubt; inactive = no such curve, though single readings can be large or run the other way.

Assay: KB-8-5-11 P-gp reporter qHTS against the NCATS DSHEA and TCM libraries (AID 1919977); also: 0% is about no effect
Settings: KB-8-5-11 cells; series mostly up to 26.1 µM; activity change, negative = inhibition: at the top concentration
Outline: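 P-gp-overexpressing KB-8-5-11 cells were screened in colchicine-free medium at 500 cells/well, as a titration series. Cells were exposed for 72 h at 37C. Viability was read by CellTiter-Glo luminescence after 30 min at room temperature.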
With `CC1(C)C2CCC1(C)C(O)C2` (stereo not drawn) the “activity change, negative = inhibition” value was -7.6%.
In the case of `CC1=CCC(C(C)(C)O)CC1` (stereo not drawn), the “activity change, negative = inhibition” value is reported as 15.7%.
With `CCCCCC/C=C\CCCCCCCC(=O)O` the “activity change, negative = inhibition” value was -2.46%.
